According to PMC4336329 (PLoS ONE, 2015):
Among all 310,000 compounds or so, about 14,000 (4.5%) showed an effect of 50% or more. The effect is printed as a negative number. Shown is part of a subset that was picked to be rich in strong results.

The compounds below were run against human ether-à-go-go-related gene (hERG) potassium channel (human, UniProt Q12809) (assay: primary screen, population patch clamp on CHO cells stably expressing hERG; higher = less effect of the substance).
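Further: peak tail current of the secondary pulse compared with the same well before compound.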

human ether-à-go-go-related gene (hERG) potassium channel, sequence (Q12809 whole entry, looked up): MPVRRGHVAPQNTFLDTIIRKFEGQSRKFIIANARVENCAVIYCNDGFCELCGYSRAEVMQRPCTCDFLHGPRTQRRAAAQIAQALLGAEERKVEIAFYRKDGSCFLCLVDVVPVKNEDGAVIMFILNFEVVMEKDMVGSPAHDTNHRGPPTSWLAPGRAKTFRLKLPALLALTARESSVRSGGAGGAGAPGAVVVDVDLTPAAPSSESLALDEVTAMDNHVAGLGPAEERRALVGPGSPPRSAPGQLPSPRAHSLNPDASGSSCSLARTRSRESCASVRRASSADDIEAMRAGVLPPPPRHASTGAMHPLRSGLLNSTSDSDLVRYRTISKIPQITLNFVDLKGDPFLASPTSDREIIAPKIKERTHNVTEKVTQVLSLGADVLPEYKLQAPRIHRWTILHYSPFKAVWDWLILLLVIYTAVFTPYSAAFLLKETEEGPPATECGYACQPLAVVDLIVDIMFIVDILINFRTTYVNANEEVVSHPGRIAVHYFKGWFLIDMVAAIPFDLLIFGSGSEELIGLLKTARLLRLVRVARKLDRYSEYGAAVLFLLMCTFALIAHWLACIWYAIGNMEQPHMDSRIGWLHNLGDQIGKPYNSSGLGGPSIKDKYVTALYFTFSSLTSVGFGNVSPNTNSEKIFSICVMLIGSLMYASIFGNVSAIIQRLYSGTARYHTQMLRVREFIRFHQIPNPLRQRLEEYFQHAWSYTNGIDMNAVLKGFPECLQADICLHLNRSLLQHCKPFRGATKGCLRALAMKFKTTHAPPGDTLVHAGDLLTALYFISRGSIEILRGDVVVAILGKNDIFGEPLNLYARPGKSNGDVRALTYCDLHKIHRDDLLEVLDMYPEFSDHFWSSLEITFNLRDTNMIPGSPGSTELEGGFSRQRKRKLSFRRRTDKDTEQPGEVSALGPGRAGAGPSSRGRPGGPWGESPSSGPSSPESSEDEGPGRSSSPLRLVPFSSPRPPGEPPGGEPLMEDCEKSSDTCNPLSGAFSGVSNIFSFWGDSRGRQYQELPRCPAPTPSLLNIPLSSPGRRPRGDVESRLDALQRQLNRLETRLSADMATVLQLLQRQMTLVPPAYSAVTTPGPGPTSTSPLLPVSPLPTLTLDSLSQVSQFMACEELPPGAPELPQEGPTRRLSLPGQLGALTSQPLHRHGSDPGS

| Compound | hERG current change (%, negative = inhibition) at 10uM [%] |
| --- | --- |
| CCOC(=O)N1CCN(C(=O)c2cc3cc(OC)c(OC)cc3[nH]2)CC1 | 5.96 |
| O=C(O)CSc1cc(C(=O)c2ccccc2O)cn2c(=O)c3c(-c4ccccc4)csc3nc12 | -1.71 |
| C=CCn1c(=N)c(C(=O)NCCCOC)cc2c(=O)n3cccc(C)c3nc21 | -73.5 |
| O=C(Nc1cc(-c2ccccc2)sc1C(=O)O)c1cccc(F)c1 | 33.5 |
| Cc1ccc(NC(=O)c2ccc(Br)o2)cc1S(=O)(=O)N(C)C | -54.7 |
| Cc1ccc(CNc2ccc3c(c2)ncn3C(C)C)cc1 | -78.3 |
| O=C(CN1CCN(CC(=O)c2ccc(F)cc2)CC1)Nc1ccccc1Cl | -68.9 |
| CCOc1ccccc1NC(=O)CSc1nnnn1Cc1ccccc1 | -40.5 |
| O=C(CCC(=O)N1CCOCC1)NCc1cccc(C(F)(F)F)c1 | -0.171 |
| Cc1cccc(NC(=O)C2CCN(C(=O)NC3CCCCC3)CC2)c1 | 7.39 |
| Cc1cccc(CCN2C(Nc3ccccc3)=NC[C@@H]2C)c1 | -23 |
| Cc1cc(C)c2oc(C(=O)N3CCN(Cc4ccccc4)CC3)cc(=O)c2c1 | -42.9 |
| CCn1c(SCC(=O)N/N=C/C=C\c2ccccc2[N+](=O)[O-])nnc1-c1ccccc1 | -67 |
| CS(=O)(=O)Nc1ccc(C2=NN(S(=O)(=O)c3ccc(F)cc3)C(c3ccco3)C2)cc1 (centres unmarked) | -70.2 |
| COc1cc(OC)cc(-c2oc(=O)c3cc(OC)c(OC)cc3c2/C=C/c2ccc(F)cc2)c1 | 4.91 |
| CSCC(=O)N1CCC(n2nccc2NC(=O)CCc2ccccc2)CC1 | 12.1 |
| O=C(N[C@@H](Cc1ccccc1)c1nc2ccccc2[nH]1)c1cc([N+](=O)[O-])ccc1Cl | -28 |
| COc1ccc(C(=O)C2CCCN(Cc3cnc(N4CCOCC4)s3)C2)cc1F (centres unmarked) | -47.6 |
| O=C(O)/C(=C\c1ccc(-c2ccccc2[N+](=O)[O-])o1)c1ccccc1 | 23.6 |
| CCn1cc(C(=O)NCC(OC)OC)c(=O)c2cc(S(=O)(=O)N(C)C3CCCCC3)ccc21 | -44.2 |
| COc1ccc(NS(=O)(=O)c2c(C)n(C)c(=O)n(C)c2=O)cc1 | 15.5 |
| CC1(C)N=C(N)NC(Nc2ccccc2Cl)=N1 | 20.9 |
| Cc1ccccc1N1CCN(Cc2nc(Cc3ccccc3F)no2)CC1 | -3.53 |
| COc1ccc2c(c1OC)C(=O)OC2C1c2cc3c(cc2CCN1C)OCO3 (centres unmarked) | 6.25 |
| Cc1cc(Nc2c(C#N)c(N)nn2C)ccc1F | 6.99 |
| COc1ccccc1CCc1nnc(CCC(=O)N(C)Cc2cccc3cnccc23)o1 | -35.3 |
| CCN(Cc1ccccc1)C(=O)CN1C(=O)c2ccccc2S1(=O)=O | -3.97 |

| Compound | hERG current change (%, negative = inhibition) at 10uM [%] |
| --- | --- |
| Cc1ccc(S(=O)(=O)NCCCCCC(=O)Nc2cccc(C)c2)cc1 | -39.2 |
| COc1ccccc1CNS(=O)(=O)c1c(C(=O)N2CCCCC2)c(C)n(C)c1C | 5.51 |
| CCCNC(=O)C1(CC2CC(c3ccccc3)=NO2)CCN(C(=O)Cc2ccc(F)cc2)CC1 (centres unmarked) | -64.6 |
| COc1cccc(CNC(=O)C(=O)N2CCC3(CC2)OCCN3S(=O)(=O)c2ccc(C)cc2)c1 | -57 |
| Cn1c(SCC(=O)c2ccccc2)nnc1-c1cnccn1 | 6.47 |
| O=C(CCN=C1NS(=O)(=O)c2ccccc21)OCC(=O)c1ccc(F)c(F)c1 | 11 |
| CSCCC(NC(=O)c1ccc(Cl)cc1Cl)C(=O)NNC(=O)c1ccncc1 (centres unmarked) | -6.73 |
| COCCn1cc(C(=O)c2ccccc2OCC(=O)Nc2cc(C)on2)cc(C#N)c1=O | 10.3 |
| O=C(c1cc([N+](=O)[O-])ccc1N1CCOCC1)N1CCN(S(=O)(=O)c2cc(Cl)ccc2Cl)CC1 | -32.3 |
| O=S(=O)(c1ccccc1)N1CCN(c2nc(-c3cccs3)nc3ccccc23)CC1 | 9.84 |
| COc1ccc(C(=O)NC2CCCCCC2)cc1OC1CCN(C(C)=O)CC1 | -4.48 |
| O=C1NC(=S)N/C1=C/c1cc([N+](=O)[O-])ccc1N1CCOCC1 | -62.9 |
| O=C(Nc1cc([N+](=O)[O-])ccc1N1CCCC1)c1ccccc1 | -33.3 |
| Cc1sc2nc(SCc3nc4ccccc4[nH]3)n(Cc3ccco3)c(=O)c2c1C | -9.15 |
| CC(C)Cc1ccc(CN2CCC(n3nccc3NC(=O)C3CCCC3)CC2)cc1 | -72.4 |
| CN(C)S(=O)(=O)c1cccc(NC(=O)c2ccc(OC(F)(F)F)cc2)c1 | -27.8 |
| O=C1CSc2ccccc2N1Cc1ccc(F)cc1 | -38.4 |
| Cc1ccc([N+](=O)[O-])cc1NC(=O)C(C)N1CCCCC1 (centres unmarked) | 30.2 |
| Cc1ccccc1-n1nnnc1SC(C)C(=O)Nc1ccc(N2CCN(C)CC2)cc1 (centres unmarked) | -25.4 |
| CCCN1C2CCCC1CC(NC(=O)c1ccccc1)C2 (centres unmarked) | -18.9 |
| c1ccc(-n2ncc3c(NCCCN4CCOCC4)ncnc32)cc1 | -11 |
| Cc1ccc(Cn2c(C(C)Nc3nc(-c4ccc(Cl)c([N+](=O)[O-])c4)cs3)nc3cc(C(F)(F)F)ccc32)cc1 (centres unmarked) | 5.46 |
| CCOC(=O)C1CN(S(=O)(=O)c2ccccc2)c2cc(S(=O)(=O)CC)ccc2O1 (centres unmarked) | -23.3 |
| CCc1nc(CN2CCN(c3cc(C(F)(F)F)ccn3)CC2)c(C)[nH]1 | -45.2 |
| CCc1ccc(Nc2n[n+](-c3ccccc3)c(-c3cc(OC)c(OC)cc3Br)s2)cc1.[Cl-] | -55 |
| CCN(CC)S(=O)(=O)c1ccc(-c2nnc(SCC(N)=O)n2CC)cc1 | 35.8 |
